From the supplement of paper PMC7411054
Structures can show the parent of a compound that is named as a salt.

test system: WPMY1-TUBA1B-RELA; assay: lowest phenotypically active concentration; higher = less potent; conditions: treatment time: 24 h
Outline: (§1)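 Each of fifteen gene-edited A549, HepG2 and WPMY1 reporter lines, marked with BFP for segmentation and GFP and RFP/FusionRed, was treated in four wells at 0.3, 1, 3 or 9 µM for 24 h prior to live imaging. Normalisation of per-well live-cell features used solvent control wells. Deviation needed ≥3 of 4 wells beyond the 95th percentile of control Euclidean distances, and reproducibility needed a median replicate Pearson correlation above the 95th percentile of non-replicates. Both were required for phenotypic activity.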

Compound | lowest phenotypically active concentration [µM]
COc1cc2c(c(OC)c1OC)-c1ccc(OC)c(=O)cc1[C@@H](NC(C)=O)CC2 [colchicine] | ≤ 0.3
N#CC(C#N)=NNc1cccc(Cl)c1 | 3
CCN1CCN(C(=O)Cc2ccc(Nc3ncc(F)c(Nc4ccc(C(=O)Nc5ccccc5Cl)cc4)n3)cc2)CC1 | 1
O=C(NCCN1CCC2(CC1)C(=O)NCN2c1cccc(F)c1)c1ccc(F)c(F)c1 [ML 298 hydrochloride] | 9
CCn1cnc2c(Nc3cccc(Cl)c3)nc(N[C@H]3CCCC[C@H]3N)nc21 | 1
O=C(Nc1ccncc1)C(=O)c1cn(Cc2ccc(Cl)cc2)c2ccccc12 [Indibulin] | ≤ 0.3
CC[C@@H](C(=O)[C@@H](C)[C@@H](O)[C@H](C)[C@@H]1O[C@@H]([C@@H](CC)C(=O)O)CC[C@@H]1C)[C@H]1O[C@]2(C=C[C@@H](O)[C@]3(CC[C@@](C)([C@H]4CC[C@](O)(CC)[C@H](C)O4)O3)O2)[C@H](C)C[C@@H]1C [Salinomycin Sodium] | ≤ 0.3
CN1C[C@H](C(=O)N[C@]2(C)O[C@@]3(O)[C@@H]4CCCN4C(=O)[C@H](Cc4ccccc4)N3C2=O)C=C2c3cccc4[nH]cc(c34)C[C@H]21 [ergotamine] | 3
N#CC(C#N)=NNc1ccc(OC(F)(F)F)cc1 | 9
COC1=CC(C)=C[C@@H](C)[C@@H](O)[C@@H](C)CC(C)=CC=C[C@H](OC)[C@@H]([C@@H](C)[C@@H](O)[C@H](C)[C@@]2(O)C[C@@H](O)[C@H](C)[C@@H](C(C)C)O2)OC1=O [Bafilomycin A1] | 3
COc1cc([C@@H]2c3cc4c(cc3[C@H](O)[C@H]3COC(=O)[C@H]23)OCO4)cc(OC)c1OC [Podophyllotoxin] | ≤ 0.3
CC[C@]12C=CCN3CC[C@]4(C(=C(C(=O)OC)C1)Nc1ccccc14)[C@@H]32 [Tabersonine dichlorhydrate] | 9

test system: A549-ACTB-RAB5A; assay: phenotypically active (imaging signature differs from DMSO and reproducible) at any of 0.3-9 uM (binary (1 = active, 0 = inactive)); higher = active; conditions: treatment time: 24 h
Outline: as §1

Compound | phenotypically active
CC[C@H]1CN2CC[C@H]1C[C@@H]2[C@@H](O)c1ccnc2ccc(OC)cc12 [Hydroquinidine HCl] | 1 (active)
COc1cc2c(c(OC)c1OC)-c1ccc(O)c(=O)cc1[C@@H](N)CC2 [Trimethylcolchicinic acid] | 1 (active)
C[C@@]1(CO)[C@H](O)CC[C@@]2(C)[C@H]1CC[C@H]1C[C@@H]3C[C@@]12CC[C@]3(O)CO [Aphidicolin] | 1 (active)
COC(=O)[C@@]1(O)C[C@H]2O[C@]1(C)n1c3ccccc3c3c4c(c5c6ccccc6n2c5c31)C(=O)NC4 | 1 (active)
COc1ccc(N(C(=O)Oc2c(C)cccc2C)c2ccnc(Nc3ccc(N4CCN(C)CC4)cc3)n2)c(OC)c1 | 1 (active)
COc1ccc2c(c[n+](C)c3c4cc5c(cc4ccc23)OCO5)c1OC [Chelerythrine chloride] | 1 (active)
CC[C@@H]1C=CC=CC[C@H](C)[C@@H](O)[C@](C)(O)C(=O)[C@H](C)[C@@H](O)[C@H](C)C(=O)[C@H](C)[C@@H](O)[C@H](C)C=CC(=O)O[C@H]2[C@@H](C)[C@@H](CC1)O[C@@]1(CC[C@@H](C)[C@@H](C[C@H](C)O)O1)[C@@H]2C [Oligomycin A] | 1 (active)
CC(C)[C@@]1(NC(=O)[C@@H]2C[C@@H]3c4cccc5[nH]cc(c45)C[C@H]3N(C)C2)O[C@@]2(O)[C@@H]3CCCN3C(=O)[C@H](Cc3ccccc3)N2C1=O [Dihydroergocristine mesylate] | 1 (active)
O=c1[nH]c2ccccc2n1C1CCN(CCCC(c2ccc(F)cc2)c2ccc(F)cc2)CC1 [pimozide] | 1 (active)
C[C@]12CC[C@H]3[C@@H](CC[C@]4(O)C[C@@H](O)CC[C@]34C=O)[C@@]1(O)CC[C@@H]2C1=CC(=O)OC1 [Strophanthidin] | 1 (active)
CN1CCC2=C[C@H](O)[C@H]3OC(=O)c4cc5c(cc4[C@H]3[C@@H]21)OCO5 [Hippeastrine hydrobromide] | 1 (active)
C=C1[C@@H](O)C2C=CC[C@H](C)C(=O)[C@](C)(O)C=C[C@@H](OC(C)=O)[C@]23C(=O)N[C@H](Cc2ccccc2)[C@@H]3[C@@H]1C (stereo partly specified) [Cytochalasin D] | 1 (active)
COc1ccc(C[C@H]2NC[C@H](O)[C@H]2OC(C)=O)cc1 [Anisomycin] | 1 (active)
C[C@@H]1CC[C@H]2[C@@H](C)C(=O)O[C@@H]3O[C@@]4(C)CC[C@@H]1[C@]32OO4 [Artemisinin] | 1 (active)
